According to PubChem BioAssay AID624021 (National Center for Advancing Translational Sciences (NCATS), 2012):
Inconclusive results are not listed. The source made the active and inactive calls. Calls come from the whole dose curve; as a rule, active = well fitted curve in the direction sought with a large enough effect; inconclusive = small, poorly fitted or top-dose-only effect, or another doubt; inactive = no such curve, though single readings can be large or run the other way.

The molecules below were run against Isocitrate dehydrogenase [NADP] cytoplasmic (Homo sapiens) (UniProt O75874) (assay: qHTS for Inhibitors of mutant isocitrate dehydrogenase 1 (IDH1): WT assay for probe SAR). Conditions: WT IDH1 enzyme, NADPH diaphorase/resazurin fluorescence; series mostly up to 100 µM.
Isocitrate dehydrogenase [NADP] cytoplasmic (Homo sapiens), sequence (O75874 whole entry, looked up): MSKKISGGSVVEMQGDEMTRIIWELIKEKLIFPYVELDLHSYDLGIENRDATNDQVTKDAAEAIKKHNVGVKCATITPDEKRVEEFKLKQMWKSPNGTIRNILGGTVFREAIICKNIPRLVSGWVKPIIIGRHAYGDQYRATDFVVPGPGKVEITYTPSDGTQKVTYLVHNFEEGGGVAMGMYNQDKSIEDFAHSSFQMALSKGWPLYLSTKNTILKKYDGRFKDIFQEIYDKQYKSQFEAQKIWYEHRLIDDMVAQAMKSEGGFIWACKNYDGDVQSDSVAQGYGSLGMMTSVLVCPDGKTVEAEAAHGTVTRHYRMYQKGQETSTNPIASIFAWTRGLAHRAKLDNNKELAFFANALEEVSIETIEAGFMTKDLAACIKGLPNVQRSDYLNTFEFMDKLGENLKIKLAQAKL
Text: Malignant glioblastomas (WHO grade IV), including primary and secondary glioblastomas, are among the most lethal with a median survival of one year, and unfortunately they are also the most prevalent type of brain tumors. By and large the standard of care of gliomas remains the use of the oral alkylating agent temozolomide and radiotherapy following surgical tumor resection. There is an urgent unmet medical need for novel therapeutics for gliomas. IDH mutations occur in up to 70% of grade II-IV secondary glioblastomas, and IDH1 R132H is the most prevalent mutation. […] Wild-type (WT) IDH1 catalyzes the conversion of isocitrate to -ketoglutarate with the concomitant reduction of NADP+ to NADPH. In contrast, IDH1 R132H catalyzes the conversion of -ketoglutarate to 2-hydroxyglutarate (2-HG) with the concomitant oxidation of NADPH to NADP+ [5]. Recently, a second significant advancement for the field was the finding that IDH is an oncogene, and that its metabolic product 2-HG may contribute to the pathogenesis of IDH-mutated cancers. […] Although this link to cancer is tantalizing, the direct evidence of how 2-HG drives pathogenesis of gliomas and AML remains a subject of further research. The goal of this selectivity assay is to identify small-molecule inhibitors of WT IDH1 using a biochemical assay that measures product NADPH production through the use of a diaphorase/resazurin-coupled system. Inhibition of the WT IDH1 enzymatic reaction leads to a decrease in the amount of NADPH relative to a DMSO control and a concomitant decrease in the fluorescence of the diaphorase/resazurin enzyme product resorufin at 590 nm. Compounds were screened as concentration-titration series that ranged from 100 microM to 5 nM. NIH Molecular Libraries Probe Production Network [MLPCN] NIH Chemical Genomics Center [NCGC] MLSCN Grant: R03 DA032129 PI Name: Dr. Lenny Dang
Compounds or DMSO were dispensed into black, solid 96-well plates at 1 microL/well. Then, 40 microL/well enzyme buffer was dispensed in 20 mM Tris buffer, pH 7.5, containing final concentrations of 10 mM MgCl2, 20 mM NaCl, 0.05% BSA, 2 mM beta-ME and […] WT IDH1. These were incubated at RT for 60 minutes. The substrate and detection buffer (10 microL; 20 mM Tris buffer, pH 7.5, containing final concentrations of 10 mM MgCl2, 20 mM NaCl, 0.05% BSA, 0.05 mM NADP+, 0.00053 mM diaphorase, 0.04 mM resazurin and 0.07 mM isocitrate) was added to start the enzymatic reaction. The reaction progressed for 30 minutes at RT and which point 25 microL/well of 2% SDS was added as a stop solution. Following 1 minute of shaking on an oribital shaker, the fluorescence intensity was monitored on a Spectramax M5 plate reader (Ex 544, Em 590, bodipy filter). The %Activity was determined from the corrected fluorescence values. As no specific WT IDH1 inhibitors have been identified in the literature, 1x (0.65 nM) and 0x WT IDH1 enzyme controls (untreated) were included to normalize %Activity of identified inhibitors; 0x enzyme values corresponded to 100%Activity (full inhibition), while 1x WT IDH1 enzyme values were used to normalize 0%Activity (no inhibition ). Concentration-response curves were fitted to the signals arising from the resulting fluorescence. The concentration-response curves were then classified based on curve quality (r2), response magnitude and degree of measured activity, and compounds were subsequently categorized based on their curve class. […] Keywords: Isocitrate dehydrogenase, IDH1, IDH1 R132H, 2-HG, 2-hydroxyglutarate, AML, glioma, MLSMR, MLPCN, NIH Roadmap, qHTS, NCGC

outcome, inactive:
Cc1ccccc1C(C(=O)NC1CCCC1)N(C(=O)Cc1cccs1)c1ccccc1 (configuration not stated)
Cc1ccccc1C(C(=O)NC(C)(C)C)N(C(=O)Cc1cccs1)c1cccc(F)c1 (configuration not stated)
Cc1ccccc1C(C(=O)NC1CCCCC1)N(C(=O)Cc1cccs1)C(C)C (configuration not stated)
COc1ccc(N(C(=O)Cn2cnc3ccccc32)C(C(=O)NC2CCCCC2)c2ccccc2)cc1 (configuration not stated)
Cc1ccccc1C(C(=O)NC1CCCC1)N(C(=O)Cc1cccs1)c1ccccc1F (configuration not stated)
Cc1ccccc1C(C(=O)NC1CCCCC1)N(C(=O)CNS(=O)(=O)c1ccccc1)c1cccc(F)c1 (configuration not stated)
O=C(NC1CCCCC1)C(C1CCCC1)N(C(=O)Cc1cccs1)c1cccc(F)c1 (configuration not stated)
Cc1nc(C)c(C(=O)N(c2cccc(F)c2)C(C(=O)NC2CCCCC2)c2ccccc2)s1 (configuration not stated)
COc1ccc(N(C(=O)C2COc3ccccc3O2)C(C(=O)NC2CCCCC2)c2ccccc2)cc1OC (configuration not stated)
Cc1ccccc1C(C(=O)N(C)C1CCCCC1)N(C(=O)Cc1cccs1)c1cccc(F)c1 (configuration not stated)
COc1cccc(C(C(=O)NC2CCCCC2)N(C(=O)c2cccs2)c2ccc3c(c2)OCO3)c1 (configuration not stated)
Cc1ccccc1C(C(=O)NCc1ccccc1)N(C(=O)Cc1cccs1)c1cccc(F)c1 (configuration not stated)
O=C(NC1CCCC1)C(c1cccs1)N(C(=O)Cc1cccs1)c1cccc(F)c1 (configuration not stated)
COc1ccc(C(C(=O)NC2CCCC2)N(C(=O)Cc2cccs2)c2cccc(F)c2)cc1OC (configuration not stated)
COc1ccccc1CN(C(=O)Cc1cccs1)C(C(=O)NC1CCCCC1)c1ccccc1F (configuration not stated)
COc1ccc(N(C(=O)Cc2cccs2)C(C(=O)NC2CCCC2)c2ccccc2C)cc1OC (configuration not stated)
Cc1ccccc1C(C(=O)NC1CCCCC1)N(C(=O)c1ccccn1)c1cccc(F)c1 (configuration not stated)
COc1cccc(N(C(=O)Cc2cccs2)C(C(=O)NC2CCCC2)c2ccccc2)c1 (configuration not stated)
O=C(NC1CCCC1)C(c1ccccc1)N(C(=O)Cc1cccs1)c1cccc(F)c1 (configuration not stated)
Cc1ccc(C(C(=O)NC2CCCC2)N(C(=O)Cc2cccs2)c2cccc(F)c2)o1 (configuration not stated)
O=C(NC1CCCCC1)C(c1ccncc1)N(C(=O)Cc1cccs1)c1cccc(F)c1 (configuration not stated)
COc1cc(OC)cc(N(C(=O)Cc2cccs2)C(C(=O)NC2CCCC2)c2ccccc2C)c1 (configuration not stated)
